Bioassay records from PubChem.
HSF1 inhib: HSF1 inhibitors in luciferase reporter cells, primary screen, cell-based, NIH3T3, luminescence | NIH3T3-HGL HSE-luciferase, MG132-induced, luminescence 8 h; stronger effect = lower value | 300,000 tested, 0.77% active | activity change, negative = inhibition, % at 7.5 µM (by protocol) | AID 2098, 2009;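 active = more than half of replicate wells show activity change below -50%, luminescence cut by over half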;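 note: luciferase reports HSF-1 transcriptional activity via heat shock element; 0% = median of DMSO wells and -100% = zero luminescence signal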
TLR4-MyD88 BLA: inhibitors of TLR4-MyD88 association in cells, primary screen, cell-based, HeLa CL3-4, BLA complementation, FRET ratio | HeLa CL3-4 TLR4/MyD88 BLA complementation | inhibition, % at 8.4 µM | 200,000 tested, 0.18% active; in the data active = inhibition above about 25%;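 note: 0% = vehicle and 100% = reference inhibitor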
HSF1 activator: HSF-1 activators, primary screen, NIH3T3-HGL cells, MG132 stress, luminescence, single point; NIH3T3-HGL HSF-1 luciferase reporter, 8 h; 100% = twice DMSO control signal; activation, % at 9 µM; AID 504408, 2011; 300,000 tested, 1.7% active;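 active = mean replicate activation of at least 50% with a set share of replicates each reaching 50%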;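 note: 0% = median of the neutral control wells and 100% = twice that signal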
TLR9-MyD88 block: inhibitors of TLR9-MyD88 association in cells, primary screen, cell-based, CHO, BLA complementation, fluorescence. 340,000 tested, 0.21% active. CCF4 FRET ratio. inhibition, % at 4.98 µM. AID 504734, 2011;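 active = inhibition above the mean over all tested compounds plus 3 SD, cut at about 21% in these data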;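 note: 0% = DMSO only wells and 100% = clavulanate BLA inhibitor control wells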
Target sequence (Q99836 whole entry, looked up): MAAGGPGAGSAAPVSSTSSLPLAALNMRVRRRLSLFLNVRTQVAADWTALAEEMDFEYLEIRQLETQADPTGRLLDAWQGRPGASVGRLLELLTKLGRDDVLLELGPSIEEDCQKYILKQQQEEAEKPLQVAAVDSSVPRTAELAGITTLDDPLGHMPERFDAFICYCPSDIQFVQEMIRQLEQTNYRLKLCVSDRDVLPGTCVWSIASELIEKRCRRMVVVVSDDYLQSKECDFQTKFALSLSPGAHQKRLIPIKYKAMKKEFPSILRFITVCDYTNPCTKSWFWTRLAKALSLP
Target sequence (Q9NR96 whole entry, looked up): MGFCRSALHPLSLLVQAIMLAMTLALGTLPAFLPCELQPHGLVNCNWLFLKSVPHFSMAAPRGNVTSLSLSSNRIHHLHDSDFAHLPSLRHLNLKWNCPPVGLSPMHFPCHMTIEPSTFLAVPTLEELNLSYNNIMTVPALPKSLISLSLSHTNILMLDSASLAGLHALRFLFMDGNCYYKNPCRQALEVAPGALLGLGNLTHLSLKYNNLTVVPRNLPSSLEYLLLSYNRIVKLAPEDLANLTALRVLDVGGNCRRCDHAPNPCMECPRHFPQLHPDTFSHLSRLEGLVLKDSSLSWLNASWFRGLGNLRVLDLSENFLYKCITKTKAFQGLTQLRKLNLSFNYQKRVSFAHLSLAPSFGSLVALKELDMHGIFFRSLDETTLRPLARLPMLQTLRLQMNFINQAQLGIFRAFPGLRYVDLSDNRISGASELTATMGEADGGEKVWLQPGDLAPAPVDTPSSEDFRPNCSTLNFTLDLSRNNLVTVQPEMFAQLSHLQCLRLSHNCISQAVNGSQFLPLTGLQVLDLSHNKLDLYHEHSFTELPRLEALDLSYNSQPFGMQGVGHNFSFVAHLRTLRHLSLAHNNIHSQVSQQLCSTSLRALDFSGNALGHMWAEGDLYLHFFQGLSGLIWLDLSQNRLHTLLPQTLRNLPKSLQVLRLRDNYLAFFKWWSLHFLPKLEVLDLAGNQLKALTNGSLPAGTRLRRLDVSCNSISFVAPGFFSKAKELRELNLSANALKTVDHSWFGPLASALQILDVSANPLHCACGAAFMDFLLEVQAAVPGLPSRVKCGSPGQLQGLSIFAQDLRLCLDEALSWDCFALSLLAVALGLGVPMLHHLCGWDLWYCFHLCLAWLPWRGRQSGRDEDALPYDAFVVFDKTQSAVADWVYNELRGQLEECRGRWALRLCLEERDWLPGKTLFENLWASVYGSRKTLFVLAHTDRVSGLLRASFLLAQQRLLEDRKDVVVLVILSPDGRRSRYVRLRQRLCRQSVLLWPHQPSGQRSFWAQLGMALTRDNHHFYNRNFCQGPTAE
NOD2 RIPK2 PPI: NOD2-RIPK2 binding disruptors in cells, primary screen, fluorescence, CHO cells, BLA complementation; Receptor-interacting serine/threonine-protein kinase 2 (Homo sapiens), O43353; CCF4 ratio; inhibition, % at 4.98 µM; 360,000 tested, 0.38% active; AID 624267, 2012; in the data active = inhibition above about 21%;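 note: 0% = vehicle only and 100% = reference blocker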
NOD2 RIPK2 conf: NOD2-RIPK2 binding disruptors, retest, confirmation, fluorescence, CHO cells, BLA complementation, triplicate | shares compounds with NOD2 RIPK2 PPI | CCF4 FRET | inhibition, % at 4.98 µM | 1,200 tested, 70% active | AID 624370, 2012;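 active = mean inhibition across replicates above a set limit taken from the earlier primary screen, cut at about 21% in these data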;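 note: 0% = DMSO-only wells and the high end = clavulanate BLA-blocked wells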
BLA counter: NOD2-RIPK2 counterscreen BLA reporter activity. shares compounds with NOD2 RIPK2 PPI. CHO BLA reporter, CCF4 FRET ratio. inhibition, % at 4.98 µM. 1,200 tested, 57% active;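 active = mean inhibition above the low-control mean inhibition plus three low-control SD, cut at about 11% in these data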;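 note: 0% = DMSO only wells and 100% = clavulanate high control wells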
Starred values were filed as active, the others as inactive. In the library only some 2.4% were active in any assay of this set; here they are far more common.

What do the screens show for `CC(C)(C)c1nc2c(C#N)c(-c3ccc(Cl)cc3)ccn2n1`?
HSF1 inhib: 9; TLR4-MyD88 BLA: 1; HSF1 activator: 18; TLR9-MyD88 block: 2; NOD2 RIPK2 PPI: 24*; NOD2 RIPK2 conf: 2; BLA counter: -2

Results for O=S(=O)(Nc1ccc(O)cc1)c1cccc2cccnc12 ?
HSF1 inhib: -10; TLR4-MyD88 BLA: 4; HSF1 activator: 2; TLR9-MyD88 block: 3; NOD2 RIPK2 PPI: 4

How did CC(=O)Nc1cncc(-c2cccc(C(=O)N(C)C)c2)n1 do in these assays?
NOD2 RIPK2 PPI: 2

How did CCOc1ccc(CNC(=O)CCc2cn(C)c3ccccc23)cc1OC do in these assays?
HSF1 inhib: -5; TLR4-MyD88 BLA: 1; HSF1 activator: 17; TLR9-MyD88 block: 9; NOD2 RIPK2 PPI: 37*; NOD2 RIPK2 conf: -2; BLA counter: -1

Results for O=C(CSc1ccccc1)Nc1ccc(-c2nc3ccccc3[nH]2)cc1 ?
HSF1 inhib: 16; TLR4-MyD88 BLA: 0; HSF1 activator: 48; TLR9-MyD88 block: -2; NOD2 RIPK2 PPI: 3

What do the screens show for `CCCCCOc1ccc(Br)cc1/C(C)=N/NC1=NCCN1`?
HSF1 inhib: -33; TLR4-MyD88 BLA: 5; HSF1 activator: -31; TLR9-MyD88 block: 9; NOD2 RIPK2 PPI: 23*; NOD2 RIPK2 conf: 22*; BLA counter: -2

What do the screens show for `O=C(c1ccccc1Cl)N(Cc1ccc(Br)cc1)N1C(=O)CCC1=O`?
HSF1 inhib: -11; TLR4-MyD88 BLA: -10; HSF1 activator: 8; TLR9-MyD88 block: -2; NOD2 RIPK2 PPI: 23*; NOD2 RIPK2 conf: 0; BLA counter: -2

What do the screens show for `CC(=NNc1nc2ccccc2s1)c1ncccn1`?
TLR9-MyD88 block: 20; NOD2 RIPK2 PPI: 9

How did COC(=O)C1=NN(C(=O)c2ccccc2)C(C)(O)C1 (centres undefined) do in these assays?
HSF1 inhib: -6; TLR4-MyD88 BLA: -4; HSF1 activator: 4; TLR9-MyD88 block: -12; NOD2 RIPK2 PPI: 5

How did CC[C@]12c3[nH]c4ccc(Cl)cc4c3CCN1C(=O)[C@@H](CC(=O)NC/C=C(\C)CCC=C(C)C)C[C@@H]2C(=O)N1CCN(C(=O)c2ccco2)CC1 do in these assays?
TLR9-MyD88 block: -1; NOD2 RIPK2 PPI: 5

How did Fc1cccc(Nc2c3c(nc4ccccc24)CCC3)c1 do in these assays?
HSF1 inhib: -10; HSF1 activator: 11; TLR9-MyD88 block: -7; NOD2 RIPK2 PPI: 22*; NOD2 RIPK2 conf: 5; BLA counter: -1

Results for COc1ccccc1CCC(=O)Nc1ccc(S(=O)(=O)Nc2cc(C)nc(C)n2)cc1 ?
HSF1 inhib: 1; HSF1 activator: 3; TLR9-MyD88 block: 5; NOD2 RIPK2 PPI: 0

How did CC1CCN(Cc2cc(=O)oc3cc(O)c(Cl)cc23)CC1 do in these assays?
HSF1 inhib: -11; HSF1 activator: -14; TLR9-MyD88 block: 7; NOD2 RIPK2 PPI: 31*; NOD2 RIPK2 conf: 32*; BLA counter: 49*

What do the screens show for `CC(C)NC(=O)C1(C)CN(S(C)(=O)=O)CC(=O)N1Cc1cccc(F)c1` (centres undefined)?
NOD2 RIPK2 PPI: -4

What do the screens show for `CC(=O)Nc1ccc(NC(=O)CSc2ncc(C(=O)Nc3ccc(Cl)cc3)c(=O)n2C)cc1`?
HSF1 inhib: 47; HSF1 activator: 48; TLR9-MyD88 block: -4; NOD2 RIPK2 PPI: -5

What do the screens show for `CN1C=CC(=O)[C@@H](OC(=O)Nc2ccc(Br)cc2)[C@H]1c1ccccc1Br`?
TLR9-MyD88 block: -4; NOD2 RIPK2 PPI: 23*; NOD2 RIPK2 conf: -2; BLA counter: -6

What do the screens show for `CN1C(=O)c2cccc3c(S(=O)(=O)N(C)C)ccc1c23`?
HSF1 inhib: 4; HSF1 activator: 21; TLR9-MyD88 block: 10; NOD2 RIPK2 PPI: 22*; NOD2 RIPK2 conf: 11; BLA counter: 16*

What do the screens show for `Nc1ccc(-c2nc3ccc(C(=O)O)cc3s2)cc1`?
HSF1 inhib: -41; TLR4-MyD88 BLA: -14; HSF1 activator: -50; TLR9-MyD88 block: 3; NOD2 RIPK2 PPI: -18

What do the screens show for `N#Cc1c(C(F)(F)F)cc(-c2ccco2)nc1SCc1ccncc1`?
HSF1 inhib: -7; TLR4-MyD88 BLA: 13; HSF1 activator: 2; TLR9-MyD88 block: 18; NOD2 RIPK2 PPI: 29*; NOD2 RIPK2 conf: -3; BLA counter: -2

How did O=C(NCCC1CCCCN1S(=O)(=O)c1ccccc1)C(=O)NC1CC1 (centres undefined) do in these assays?
HSF1 inhib: 5; HSF1 activator: 5; TLR9-MyD88 block: -1; NOD2 RIPK2 PPI: 2

What do the screens show for `Cc1ccc(CC(=O)c2ccc(Cl)cc2)cc1`?
HSF1 inhib: 17; HSF1 activator: 25; TLR9-MyD88 block: -7; NOD2 RIPK2 PPI: -7

How did O=C(/C=C/c1c[nH]c2ccccc12)c1ccccc1 do in these assays?
HSF1 inhib: 35; TLR4-MyD88 BLA: 22; HSF1 activator: 47; TLR9-MyD88 block: 12; NOD2 RIPK2 PPI: 30*; NOD2 RIPK2 conf: 30*; BLA counter: 35*

Results for S=C(c1ccc(-c2ccccc2Cl)o1)N1CCOCC1 ?
HSF1 inhib: 29; TLR4-MyD88 BLA: 2; HSF1 activator: 43; TLR9-MyD88 block: -3; NOD2 RIPK2 PPI: 22*; NOD2 RIPK2 conf: 6; BLA counter: -1

How did CCOC(=O)c1c(C)[nH]c(C2=NNC(=Nc3ccc(OCC)cc3)SC2)c1C do in these assays?
TLR4-MyD88 BLA: -6; TLR9-MyD88 block: 5; NOD2 RIPK2 PPI: 35*; NOD2 RIPK2 conf: -1; BLA counter: -6

What do the screens show for `CCOC(=O)c1ccc(N/C=C\C(=O)c2cccc(OC)c2)cc1`?
HSF1 inhib: 4; TLR4-MyD88 BLA: -4; HSF1 activator: -9; TLR9-MyD88 block: -5; NOD2 RIPK2 PPI: -6

What do the screens show for `ClC(Cl)(c1nnnn1-c1ccccc1)c1nnnn1-c1ccccc1`?
TLR4-MyD88 BLA: -1; TLR9-MyD88 block: 12; NOD2 RIPK2 PPI: 42*; NOD2 RIPK2 conf: 42*; BLA counter: 7

What do the screens show for `CC[n+]1c(/C=C/N(C)c2ccccc2)oc2ccc(Cl)cc21`?
HSF1 inhib: -10; TLR4-MyD88 BLA: -16; HSF1 activator: 0; TLR9-MyD88 block: -15; NOD2 RIPK2 PPI: 1

How did Cn1ccnc1Sc1cc(NCCCO)c([N+](=O)[O-])c2nonc12 do in these assays?
HSF1 inhib: -95*; TLR4-MyD88 BLA: 4; HSF1 activator: -96; TLR9-MyD88 block: 13; NOD2 RIPK2 PPI: 27*; NOD2 RIPK2 conf: 31*; BLA counter: 8
